Screening results from PubChem BioAssay.
KCNQ2 block – KCNQ2 (rat) channel inhibition. B-score at 10 µM. O88943. CHO-K1 KCNQ2, FluxOR thallium flux, 20 min; active compounds read low. 310,000 compounds, 1.1% hits;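 active means fluorescence ratio B-score at most minus 3 library SDs, with starting brightness B-score within 2 library SDs, cut at about -5.5 in these data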
Target sequence (O88943 whole entry, looked up): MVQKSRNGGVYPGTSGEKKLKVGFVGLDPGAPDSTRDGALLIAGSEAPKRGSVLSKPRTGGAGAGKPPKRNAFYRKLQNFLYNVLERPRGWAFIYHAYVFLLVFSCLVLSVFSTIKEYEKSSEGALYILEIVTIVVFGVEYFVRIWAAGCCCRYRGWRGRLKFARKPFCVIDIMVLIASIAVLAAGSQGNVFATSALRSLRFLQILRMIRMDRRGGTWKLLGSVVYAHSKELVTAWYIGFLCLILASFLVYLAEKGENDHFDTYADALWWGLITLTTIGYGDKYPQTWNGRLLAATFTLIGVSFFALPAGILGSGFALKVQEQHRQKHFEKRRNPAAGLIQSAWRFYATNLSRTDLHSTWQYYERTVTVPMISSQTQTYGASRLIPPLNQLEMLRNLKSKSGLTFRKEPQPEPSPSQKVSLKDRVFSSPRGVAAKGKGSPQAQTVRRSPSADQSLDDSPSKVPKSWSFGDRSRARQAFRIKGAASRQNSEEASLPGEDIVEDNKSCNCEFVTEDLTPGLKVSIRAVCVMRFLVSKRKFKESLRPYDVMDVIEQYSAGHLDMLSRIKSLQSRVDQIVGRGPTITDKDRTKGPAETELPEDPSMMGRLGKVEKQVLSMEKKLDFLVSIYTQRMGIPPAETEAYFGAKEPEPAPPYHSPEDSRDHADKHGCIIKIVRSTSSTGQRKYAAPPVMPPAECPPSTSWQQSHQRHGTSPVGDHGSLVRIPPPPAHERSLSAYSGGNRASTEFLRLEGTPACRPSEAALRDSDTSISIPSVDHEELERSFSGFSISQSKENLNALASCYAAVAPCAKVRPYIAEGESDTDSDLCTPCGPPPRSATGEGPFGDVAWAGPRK
KCNQ2 pot – potentiators of rat KCNQ2 potassium channel; 310,000 compounds, 0.54% hits; CHO-K1 KCNQ2, FluxOR thallium flux fluorescence; active compounds read high; O88943; B-score at 10 µM;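 active means fluorescence ratio B-score at least 3 SD of library B-scores, with initial fluorescence B-score within 3 of them, cut at about 5.3 in these data; same plate scores as AID 2156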;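 further: B-score of peak minus minimum over baseline fluorescence ratio after K+ and Tl+ stimulus; positive B-score means potentiation of KCNQ2 with more thallium influx and brighter signal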
Of the large screens only hits and unclear results are named; the others gave an inactive call. This is a sample that favours compounds with a hit; in the whole collection about 1.6% have one here.

Cc1ccc(SCc2ccc(C(=O)Nc3cccc([N+](=O)[O-])c3C)cc2)cc1	KCNQ2 block -5.6
CCc1ccccc1NC(=O)c1cc([N+](=O)[O-])ccc1N1CCOCC1	none
CCOc1ccc(-n2ccnc2SCC(=O)NCc2ccc3c(c2)OCO3)cc1	none
Cc1[nH]c2ccc(C(=O)N3CCCC3)cc2c1C	none
COc1ccc(-n2nc(C(=O)NCC(=O)NCCC3=CCCCC3)c3ccccc3c2=O)cc1OC	none (no result: KCNQ2 pot)
O=C1c2ccccc2C(=O)C12OC(c1ccccc1)C1(C(=O)c3ccccc3C1=O)C2c1ccc([N+](=O)[O-])cc1 (centres undefined)	KCNQ2 block -7.9
Cc1ccc(C(=O)NNC(=O)CCCCC(=O)NNC(=O)c2ccc(C)cc2)cc1	none
CC(/C=C/c1ccccc1F)=N\NC(=O)c1cccc(F)c1	none (no result: KCNQ2 pot)
O=C(CN(C(=O)c1csnn1)c1ccc(F)c(Cl)c1)NC1CCCC1	none (no result: KCNQ2 pot)
C=CCC(Nc1ccccc1)c1ccc(OC)c(OC)c1 (centres undefined)	none (no result: KCNQ2 pot)
COc1ccc(OCC(=O)N2CCc3ccccc3C2)cc1	none (no result: KCNQ2 pot)
CCCCC(=O)Nc1ccc(C(N)=O)cc1	none
CCOC(=O)c1c(-c2cccs2)csc1NC(=O)CC(C)C	none (no result: KCNQ2 pot)
CN(C)c1ccc(-c2nc3cnccn3c2Nc2ccc3c(c2)OCCO3)cc1	KCNQ2 block -6.4
Cc1ccc(Nc2cc(C)nn2-c2nc(C)cc(C)n2)cc1	none
Cc1cccc(N=Cc2cc3c(cc2[N+](=O)[O-])OCO3)c1	KCNQ2 block -6.5
Fc1ccc(Cn2cccc2C2=NC(c3ccccc3)CO2)cc1 (centres undefined)	none (no result: KCNQ2 pot)
CC(Oc1ccccc1)C(=O)N1CCN(c2ccc(N3CCOCC3)nn2)CC1 (centres undefined)	none
CCCn1c(SCc2cc(=O)oc3ccc4ccccc4c23)n[nH]c1=O	none
O=C(CN1C(=O)COc2ccc(Cl)cc21)N1CCCCC1	none
CC1=C(/C=C/C(C)=C/C=C/C(C)=C\C(=O)O)C(C)(C)CCC1	KCNQ2 block -7.7
Cc1cccc(/C=C/c2onc(C)c2S(=O)(=O)N2CCC(C(=O)N3CCCCCC3)CC2)c1	KCNQ2 block -5.99
O=C(COc1cccc2ccccc12)N1c2ccccc2CCc2ccccc21	KCNQ2 block -7.2
CC(Oc1ccc(Br)cc1)c1nc2c3ccccc3nc(=S)n2[nH]1 (centres undefined)	KCNQ2 pot 5.4
O=C(NCc1ccco1)/C(=C\c1ccco1)NC(=O)c1ccco1	none
COc1ccccc1C(=O)OCc1ccc2sc(C)nc2c1	none
CCOc1cc(NC(=S)Nc2ccc(Cl)cc2)c(OCC)cc1NC(C)=O	none (no result: KCNQ2 pot)
CCCCn1c(N)c(N(CC(C)C)C(=O)c2cccc(OCc3ccccc3)c2)c(=O)[nH]c1=O	none
CN(Cc1ccccc1)CC(O)COc1ccc(CNCc2cccnc2)cc1 (centres undefined)	none (no result: KCNQ2 pot)
COc1ccccc1C1CCN(C(=O)c2ccco2)CC1	none (no result: KCNQ2 pot)
Cc1ccc(CS/C(Nc2ccccc2C)=C(\C#N)C(=O)NCc2ccco2)c(C)c1	none (no result: KCNQ2 pot)
CN1CCN(CCC(=O)N/N=C/c2cc3c(cc2[N+](=O)[O-])OCO3)CC1	none
COc1cccc(-n2c(SCc3cc(=O)oc4cc(O)c(O)cc34)nc3ccccc3c2=O)c1	KCNQ2 block -6.1
Cc1c(NC(=O)COc2ncnc3ccccc23)c(=O)n(-c2ccccc2)n1C	none (no result: KCNQ2 pot)
CCCCCCCCC(=O)O	none
O=C1CC(c2ccccc2F)c2c(c3ccccc3[nH]c2=O)O1 (centres undefined)	none (no result: KCNQ2 pot)
CN1CCN(Cc2c(O)ccc3occ(C(=O)c4ccccc4)c23)CC1	none
COc1ccc2c(C)cc(SCC#N)nc2c1	none (no result: KCNQ2 pot)
CCOc1ccc(OCC)c(NC(=O)C2CCN(S(=O)(=O)c3cnc[nH]3)CC2)c1	none
CC1(C)CN=C(N(C(=O)Nc2ccccc2)c2ccccc2F)S1	none (no result: KCNQ2 pot)
C/C(=N\Nc1cccc(Cl)c1)C1(C)N(O)C(C)(C)C(c2ccco2)=[N+]1[O-] (centres undefined)	KCNQ2 block -6.36
O=C(Nc1ccc2c(c1)OCCO2)c1cc2sccc2n1Cc1ccc(F)cc1	KCNQ2 block -6.14
CCN(CC)S(=O)(=O)c1ccc(OC)c(NS(=O)(=O)Cc2ccccc2)c1	none
C=CCc1cccc(/C=N/NC(=O)c2ccccc2OC)c1O	none
Cc1cccc(C(=O)O/N=C2/CC3CCC2(C)C3(C)C)c1 (centres undefined)	KCNQ2 block -5.68
Cc1ccc(C(=O)N2CCN(S(=O)(=O)c3ccc(C(C)C)cc3)CC2)s1	none (no result: KCNQ2 pot)
Cc1onc(-c2ccccc2)c1C(=O)Nc1ccc(Br)cc1Cl	none (no result: KCNQ2 pot)
CC(=O)c1ccc(OCCCC(=O)N(CCC2=CCCCC2)c2c(N)n(Cc3ccccc3)c(=O)[nH]c2=O)cc1	none (no result: KCNQ2 pot)
Cc1ccccc1NC(=O)c1cc(C(=O)c2cc(Cl)ccc2O)cn(-c2ccccc2C)c1=O	KCNQ2 block -5.6
CC(=O)c1nnn(-c2nc(N)nc(N(c3ccccc3)c3ccccc3)n2)c1C	none
CC(=O)N1c2ccc(C)cc2C(c2ccccc2)CC1C (centres undefined)	none (no result: KCNQ2 pot)
COc1ccc(N(C(=O)c2snc(C(N)=O)c2N)C(C(=O)NC2CCCC2)c2cccs2)c(OC)c1 (centres undefined)	KCNQ2 block -8
Cc1ccc(OCC(=O)N2N=C(c3ccc(Cl)cc3)CC2c2ccco2)c([N+](=O)[O-])n1 (centres undefined)	KCNQ2 block -8.31
Cc1[nH]c2ccc(C(=O)N3CCN(c4cccc(Cl)c4)CC3)cc2c1C	KCNQ2 block -6.2
Cc1cc(C)c(NC(=O)/C(=C/c2ccco2)c2ccccc2)c(C)c1	KCNQ2 block -5.97
Cc1sc(NC(=O)c2ccco2)c(C(=O)c2ccc(Cl)cc2)c1C	none (no result: KCNQ2 pot)
Cc1cccc(OCc2nnc(SCC(=O)N(C(C)C)C(C)C)n2Cc2ccco2)c1C	KCNQ2 block -7.7
COc1ccccc1N1CCN(/N=C/c2cccc(OC)c2O)CC1	none (no result: KCNQ2 pot)
NS(=O)(=O)c1ccc(NCc2cc(Cl)ccc2OCc2ccc(F)cc2)cc1	KCNQ2 pot 7.67
CCCCn1c(N)c(N(CCOC)C(=O)c2ccc(-c3cccc(C(F)(F)F)c3)o2)c(=O)[nH]c1=O	none
Cc1ccc(NC(=O)c2cccc(S(=O)(=O)N(C)C3CCCCC3)c2)nc1	none (no result: KCNQ2 pot)
Cc1ccc(C(C)C)c(OCC(=O)NC(=S)Nc2ccccc2N2CCOCC2)c1	KCNQ2 block -6.45
CCOc1cc(/C=N/NS(=O)(=O)c2ccccc2)ccc1OS(=O)(=O)c1ccc(C)cc1	none (no result: KCNQ2 pot)
Cc1ccc(OCC(=O)Nc2ccccc2N2CCCC2)c(C)c1	KCNQ2 block -5.57
CC(C)Cc1nc(N2CCN(C(=O)c3ccccc3)CC2)c(C#N)c2c1CCC2	KCNQ2 block -6.6
CSCCC(NC(=O)c1ccc(Cl)cc1Cl)C(=O)OC1CCCCC1=O (centres undefined)	KCNQ2 block -8.07
COc1ccc(C(=O)c2c(C)c3ccccc3n2CC(O)CNC(C)C)cc1 (centres undefined)	none
Cc1cccc(N2CCN(S(=O)(=O)c3ccc(-c4ccc(=O)[nH]n4)o3)CC2)c1C	none (no result: KCNQ2 pot)
Cc1cc(C)nc(N=Nc2c(O)n(Cc3ccc(Cl)cc3)c3ccccc23)n1	KCNQ2 block -5.9
CCN(c1cccc(C)c1)S(=O)(=O)c1cc2c3c(c1)CCN3C(=O)CC2	none (no result: KCNQ2 pot)
CC(C)(C)c1cc(CP(=O)(c2ccccc2)c2ccccc2)cc(C(C)(C)C)c1O	KCNQ2 block -5.7
COc1ccc(CC(=O)Nc2cccc(/C(C)=N/NC(=O)c3cccc([N+](=O)[O-])c3)c2)cc1	KCNQ2 block -6
CCN(CC)C(=S)SCC(=O)c1ccc(F)cc1	none (no result: KCNQ2 pot)
CSc1nc(-c2ccccc2)c(C#N)c(=O)n1C	none (no result: KCNQ2 pot)
C=CCNC(=O)c1ccccc1NC(=O)C1COc2ccccc2O1 (centres undefined)	none (no result: KCNQ2 pot)
Cc1ccc(NC(=O)NCC2CCN(Cc3cc(C)ccc3Cl)CC2)c(C)c1	none
FC(F)(F)c1cnc(COc2cc(Cl)cc(Cl)c2)c(Cl)c1	none (no result: KCNQ2 pot)
Cc1ccc(N=Nc2ccc(O)cc2)c(Br)c1	KCNQ2 block -5.73
